Results: PubChem BioAssay (Tox21)
Inconclusive results are not listed. Entries that show only a call come without a potency. Values without a mark were called inactive. Activity calls are given as the source filed them. The call rests on the fitted dose curve; in most records, active means well fitted cell-killing curve with a large enough effect in the repeat runs; inconclusive means weak or mixed curves, or effect the other way; inactive means flat fitted curve, though single readings scatter.

Assays:
[1] = cAMP Responsive Elements (CRE) small molecule antagonists, cell-based qHTS assay: qHTS cell viability counter screen (AID 2060913); further: nearly all actives have a fitted effect of over 40% in size
Outline: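 Steps: cells plated and held 18 hrs at 37 C/5% CO2; compounds and NKH477 (0.25 uM final) added; 3 hrs incubation; reporter substrate read; CellTiter-Glo added to measure cytotoxicity by luminescence.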

[2] = cAMP Responsive Elements (CRE) small molecule agonists, cell-based qHTS assay: qHTS cell viability counter screen (AID 2060914);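 further: viability read after 3 h of compound exposure; nearly all actives have a fitted effect of over 50% in size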
Outline: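 CRE-bla HEK293T cells in 10% dialyzed FBS medium were exposed to compounds for 3 h at 37C after 18 h plating. CellTiter-Glo was then added in the same wells, and luminescence was read after 30 min at room temperature.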
Potency means the concentration at half of the fitted maximal effect.

SMILES | Potency [1] | Potency [2] | viability change, negative = cytotoxic [1] | activity change, negative = cytotoxicity [2]
COc1cc(O)c(C(=O)c2ccccc2)cc1S(=O)(=O)O | inactive | inactive | – | –
O=C1c2ccccc2C(=O)N1CO | inactive | inactive | – | –
O=C(O)c1cc(Cl)cc([N+](=O)[O-])c1Cl | inactive | inactive | – | –
ClC/C=C\CCl | inactive | inactive | – | –
Oc1cccc2cc3cccc(O)c3c(O)c12 | inactive | inactive | – | –
CCCCC(CC)COC(=O)/C=C/c1ccc(OC)cc1 (centres undefined) | inactive | inactive | – | –
COC(=O)[C@@H]1CC2=CC(=O)CC[C@]2(C)[C@@]23O[C@@H]2C[C@@]2(C)[C@@H](CC[C@@]24CCC(=O)O4)[C@H]13 | inactive | inactive | – | –
Cc1cccc(C)c1NC(=O)CC12CCCN1CCC2 | inactive | inactive | – | –
Cc1ccc(S(=O)(=O)O)c(C)c1 | inactive | inactive | – | –
COC(=O)C1=C(C)NC(C)=C(C(=O)OCCN2CCN(C(c3ccccc3)c3ccccc3)CC2)C1c1cccc([N+](=O)[O-])c1 (centres undefined) | inactive | inactive | – | –
CN(C)C(=O)Oc1cccc([N+](C)(C)C)c1 | inactive | inactive | – | –
Cc1cc(=O)[nH]c(=S)[nH]1 | inactive | inactive | – | –
CCOc1ccc(NC(=O)CC(C)O)cc1 (centres undefined) | inactive | inactive | – | –
OCCN(CCO)c1nc(N2CCCCC2)c2nc(N(CCO)CCO)nc(N3CCCCC3)c2n1 | inactive | inactive | – | –
Cc1c(Nc2ncccc2C(=O)O)cccc1C(F)(F)F | inactive | inactive | – | –
S=c1nccc[nH]1 | inactive | inactive | – | –
Oc1c(I)cc(I)c2cccnc12 | inactive | inactive | – | –
CCOC(=O)/C=C(C)/C=C/C=C(C)/C=C/c1c(C)cc(OC)c(C)c1C | inactive | inactive | – | –
O=[N+]([O-])c1ccc(F)c(Cl)c1 | inactive | inactive | – | –
N[C@H](Cc1c[nH]c2ccccc12)C(=O)O | inactive | inactive | – | –
C=Cc1ccc(O)c(OC)c1 | inactive | inactive | – | –
CCCCCCCCC1CCC(=O)O1 (centres undefined) | inactive | inactive | – | –
CCCCSCCCC | inactive | inactive | – | –
c1coc(CNc2ncnc3nc[nH]c23)c1 | inactive | inactive | – | –

SMILES | Potency [1] | Potency [2] | viability change, negative = cytotoxic [1] | activity change, negative = cytotoxicity [2]
c1ccc2scnc2c1 | inactive | inactive | – | –
CC1=CCC(C(C)C)C=C1 (centres undefined) | inactive | inactive | – | –
CC(C)C(C)(C)C(C)(C)C(C)(C)S | inactive | inactive | – | –
O=C(O)CCCCCC(=O)O | inactive | inactive | – | –
CN(C)C(C)(C)CO | inactive | inactive | – | –
CCC(=O)c1ccc2c(c1)N(CCCN(C)C)c1ccccc1S2 | inactive | inactive | – | –
NC(=O)c1ccccc1 | inactive | inactive | – | –
C=C(C)C(=O)OCCCCCCCC(C)C | inactive | inactive | – | –
CC1=CC(=O)CC(C)(C)C1 | inactive | inactive | – | –
O=C1c2ccccc2C(=O)C1c1ccccc1 | inactive | inactive | – | –
CN(C)CCc1c[nH]c2ccc(CS(=O)(=O)N3CCCC3)cc12 | inactive | inactive | – | –
COC(=O)/C=C(/C)N | inactive | inactive | – | –
CC(C)CCOC(=O)CC(C)C | inactive | inactive | – | –
FC(F)(F)c1ccccc1Cl | inactive | inactive | – | –
CCOC(=O)/C=C/c1ccccc1 | inactive | inactive | – | –
CCCCCCCCCCCCCCCCBr | – | – | -5.25% [at 18.9 µM] | 6.55% [at 18.9 µM]
CCCCCCCCCCCCCc1ccccc1 | inactive | inactive | – | –
CC(N)CN (centres undefined) | inactive | inactive | – | –
Cc1ccc(C(C)C)c(O)c1 | inactive | inactive | – | –
CC(=O)OC1CCCCC1 | inactive | inactive | – | –
CCOc1ccc2nc3cc(N)ccc3c(N)c2c1 | inactive | inactive | – | –
CN1CCN2c3ccccc3Cc3ccccc3C2C1 (centres undefined) | inactive | inactive | – | –
N[C@@H](Cc1cc(I)c(Oc2cc(I)c(O)c(I)c2)c(I)c1)C(=O)O | inactive | inactive | – | –
CCC(COC(=O)CCS)(COC(=O)CCS)COC(=O)CCS | inactive | inactive | – | –

SMILES | Potency [1] | Potency [2] | viability change, negative = cytotoxic [1] | activity change, negative = cytotoxicity [2]
O=C1Cc2cc(CCN3CCN(c4nsc5ccccc45)CC3)c(Cl)cc2N1 | inactive | inactive | – | –
CCCN1CCCC[C@H]1C(=O)Nc1c(C)cccc1C | inactive | inactive | – | –
Cc1cc(S(=O)(=O)O)ccc1N=Nc1c(O)ccc2ccccc12 | inactive | inactive | – | –
O=C(O)c1ccccc1Nc1cccc(C(F)(F)F)c1 | inactive | inactive | – | –
CC(C)=CCOC(=O)c1ccccc1 | inactive | inactive | – | –
CCCCCCCC(=O)OC | inactive | inactive | – | –
CC(C)(O)c1coc(S(=O)(=O)NC(=O)Nc2c3c(cc4c2CCC4)CCC3)c1 | inactive | inactive | – | –
CCCCCCCCOCCCN | inactive | inactive | – | –
C[Si](C)(C)N[Si](C)(C)C | inactive | inactive | – | –
CCO/C=C1\N=C(c2ccccc2)OC1=O | inactive | inactive | – | –
C=C1[C@H]2CC[C@@H]3[C@H]2C(C)(C)CCC[C@]13C | inactive | inactive | – | –
C=CCON/C(CCC)=C1\C(=O)CC(C)(C)C(C(=O)OC)=C1O | inactive | inactive | – | –
NC(N)=NCCN1CCCCCCC1 | – | – | 0.247% [at 0.349 µM] | -6.13% [at 0.349 µM]
COc1ccccc1OC(=O)Oc1ccccc1OC | inactive | inactive | – | –
CC(C)(C)c1ccc(C(=O)O)cc1 | inactive | inactive | – | –
CN(C)C(=O)Nc1ccc(Oc2ccc(Cl)cc2)cc1 | inactive | inactive | – | –
Oc1ccc2ccccc2c1N=Nc1ccccc1 | inactive | inactive | – | –
NS(=O)(=O)c1cc2c(cc1Cl)NC(CSCc1ccccc1)=NS2(=O)=O | inactive | inactive | – | –
CCCCNC(N)=O | inactive | inactive | – | –
Cc1ccccc1Cl | inactive | inactive | – | –
CCCCCCCCCCC=O | inactive | inactive | – | –
Cc1cc(N)c2cc(NC(=O)Nc3ccc4nc(C)cc(N)c4c3)ccc2n1 | inactive | inactive | – | –
COc1cc(-c2ccc(N=C=O)c(OC)c2)ccc1N=C=O | inactive | inactive | – | –
CCOC(=O)C(=O)OCC | inactive | inactive | – | –

SMILES | Potency [1] | Potency [2] | viability change, negative = cytotoxic [1] | activity change, negative = cytotoxicity [2]
OC[C@H]1O[C@H](O[C@H]2O[C@H](CO)[C@@H](O)[C@H](O)[C@H]2O)[C@H](O)[C@@H](O)[C@@H]1O | inactive | inactive | – | –
COCCc1ccccn1 | inactive | inactive | – | –
CCOC(=O)C(=O)CCc1ccccc1 | inactive | inactive | – | –
COc1cc(Cl)c(OC)cc1N | inactive | inactive | – | –
O=C(c1ccccc1)C1CCCCC1 | inactive | inactive | – | –
O=C1c2ccccc2CCc2ccccc21 | inactive | inactive | – | –
CCOc1c(N2CCOCC2)cnn(C)c1=O | inactive | inactive | – | –
Cc1c(O)cccc1O | inactive | inactive | – | –
C=C(C)CCO | inactive | inactive | – | –
CCN(CC)CCOc1ccccc1C(=O)CCc1ccccc1 | inactive | inactive | – | –
CC(COc1ccccc1)NN (centres undefined) | inactive | inactive | – | –
CCCCCCOC(=O)C(C)CC (centres undefined) | inactive | inactive | – | –
c1cc(OCC2CO2)cc(OCC2CO2)c1 (centres undefined) | inactive | inactive | – | –
CNCC[C@@H](Oc1ccccc1C)c1ccccc1 | inactive | inactive | – | –
CC1=CCC(C(C)(C)O)CC1 (centres undefined) | inactive | inactive | – | –
NC(=O)c1ccccc1Cl | inactive | inactive | – | –
Cc1nc2sccn2c(=O)c1CCN1CCC(=C(c2ccc(F)cc2)c2ccc(F)cc2)CC1 | inactive | inactive | – | –
C=C(C)C(=O)OCC | inactive | inactive | – | –
C=C/C(C)=C/C/C=C(\C)CCC=C(C)C | inactive | inactive | – | –
CC(CC=O)c1ccccc1 (centres undefined) | inactive | inactive | – | –
CC(CCC(=O)O)(c1ccc(O)cc1)c1ccc(O)cc1 | inactive | inactive | – | –
Cc1cc(C)cc(O)c1 | inactive | inactive | – | –
CCn1c2ccccc2c2ccccc21 | inactive | inactive | – | –
CC(=O)N1CCN(c2ccc(OC[C@H]3CO[C@](Cn4ccnc4)(c4ccc(Cl)cc4Cl)O3)cc2)CC1 | 54.5 µM (active) | 68.6 µM (active) | – | –

SMILES | Potency [1] | Potency [2] | viability change, negative = cytotoxic [1] | activity change, negative = cytotoxicity [2]
CCCCCCCCCCCCCCCC(=O)OC/C=C(C)/C=C/C=C(C)/C=C/C1=C(C)CCCC1(C)C | inactive | inactive | – | –
Nc1ccc(C(=O)N2CC3CC(CN(Cc4ccccc4)C3)C2)cc1 | inactive | inactive | – | –
CC(=O)Nc1ccccc1 | inactive | inactive | – | –
O=C(O)CNc1ccccc1 | inactive | inactive | – | –
C[C@H]1C[C@H](O)c2ccsc2S1(=O)=O | inactive | inactive | – | –
O=C(OCC(COC(=O)c1ccccc1)(COC(=O)c1ccccc1)COC(=O)c1ccccc1)c1ccccc1 | inactive | inactive | – | –
C=CCCCCCCCCC(=O)OCCCC | inactive | inactive | – | –
CO[Si](CCCS)(OC)OC | inactive | inactive | – | –
CCCCCC1=CCCC1=O | inactive | inactive | – | –
N#Cc1ccc(C(c2ccc(C#N)cc2)n2cncn2)cc1 | inactive | inactive | – | –
CN1CC(=O)N2[C@H](c3ccc4c(c3)OCO4)c3[nH]c4ccccc4c3C[C@@H]2C1=O | inactive | inactive | – | –
CCCCCCCCCCCCCCCC(=O)O | inactive | inactive | – | –
Nc1c(I)cc(I)c(C(=O)N(CCC(=O)O)c2ccccc2)c1I | inactive | inactive | – | –
CC(N)C(=O)OC(C)(C)Cc1ccc(Cl)cc1 (centres undefined) | inactive | inactive | – | –
CCCCC(CC)CCC(CC(C)C)OS(=O)(=O)O (centres undefined) | inactive | inactive | – | –
CC1(C)O[C@@H]2C[C@H]3[C@@H]4C[C@H](F)C5=CC(=O)C=C[C@]5(C)[C@H]4[C@@H](O)C[C@]3(C)[C@]2(C(=O)CO)O1 | inactive | inactive | – | –
O=S(=O)(O)c1ccc2c(N=Nc3ccc(S(=O)(=O)O)c4ccccc34)c(O)c(S(=O)(=O)O)cc2c1 | – | – | 7.11% [at 8.39 µM] | 0.372% [at 8.39 µM]
CCOC(=O)[C@@H](C)Oc1ccc(Oc2nc3ccc(Cl)cc3o2)cc1 | inactive | inactive | – | –
NS(=O)(=O)c1cc2c(cc1Cl)NCNS2(=O)=O | inactive | inactive | – | –
Cc1ccc(C(=O)c2cc(O)c(O)c([N+](=O)[O-])c2)cc1 | inactive | inactive | – | –
CC(C)CC(=O)CC(C)C | inactive | inactive | – | –
